# Source: paper PMC4336329 (PLoS ONE, 2015)
# The whole screen tested about 310,000 compounds, of which about 14,000 (4.5%) showed an effect of 50% or more. Effects have a minus sign here. The full list was thinned out, with strong results kept by preference.
# Target: human ether-à-go-go-related gene (hERG) potassium channel (human, UniProt Q12809)
# Experiment: primary screen, population patch clamp on CHO cells stably expressing hERG; higher = less effect of the substance
# 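Further: peak tail current of the secondary pulse compared with the same well before compound.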
# Chain of human ether-à-go-go-related gene (hERG) potassium channel (Q12809 whole entry, looked up): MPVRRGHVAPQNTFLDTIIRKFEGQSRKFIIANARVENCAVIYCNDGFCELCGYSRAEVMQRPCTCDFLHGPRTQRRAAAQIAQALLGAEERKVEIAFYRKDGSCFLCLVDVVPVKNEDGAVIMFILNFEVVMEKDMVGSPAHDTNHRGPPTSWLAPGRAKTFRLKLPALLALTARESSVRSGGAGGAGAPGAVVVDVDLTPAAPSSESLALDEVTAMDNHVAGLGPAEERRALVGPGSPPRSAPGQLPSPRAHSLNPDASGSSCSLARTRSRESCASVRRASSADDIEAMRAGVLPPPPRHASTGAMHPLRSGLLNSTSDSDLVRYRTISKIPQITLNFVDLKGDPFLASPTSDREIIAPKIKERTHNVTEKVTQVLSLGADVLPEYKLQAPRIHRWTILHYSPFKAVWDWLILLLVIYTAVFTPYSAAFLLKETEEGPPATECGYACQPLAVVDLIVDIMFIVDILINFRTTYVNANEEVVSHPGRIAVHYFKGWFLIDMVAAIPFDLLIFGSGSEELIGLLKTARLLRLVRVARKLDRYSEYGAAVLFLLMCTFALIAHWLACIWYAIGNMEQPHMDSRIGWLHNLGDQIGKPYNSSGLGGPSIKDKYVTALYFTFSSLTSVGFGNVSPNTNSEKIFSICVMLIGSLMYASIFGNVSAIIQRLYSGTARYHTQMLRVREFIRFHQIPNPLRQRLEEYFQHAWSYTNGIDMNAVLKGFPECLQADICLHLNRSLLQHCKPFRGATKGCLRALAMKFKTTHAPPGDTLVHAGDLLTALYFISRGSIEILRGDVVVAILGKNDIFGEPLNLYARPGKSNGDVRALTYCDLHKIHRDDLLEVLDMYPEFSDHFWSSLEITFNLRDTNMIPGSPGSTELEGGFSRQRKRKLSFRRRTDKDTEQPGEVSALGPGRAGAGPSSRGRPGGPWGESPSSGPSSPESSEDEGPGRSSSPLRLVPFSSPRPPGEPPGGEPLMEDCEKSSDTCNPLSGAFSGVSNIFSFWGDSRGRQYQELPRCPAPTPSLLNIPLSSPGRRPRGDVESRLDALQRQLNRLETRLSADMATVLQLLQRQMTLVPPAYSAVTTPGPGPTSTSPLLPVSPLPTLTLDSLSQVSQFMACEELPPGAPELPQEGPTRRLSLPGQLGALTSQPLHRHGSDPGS
row,SMILES,"hERG current change (%, negative = inhibition) at 10uM"
1,O=C(CSc1ccc([N+](=O)[O-])cn1)Nc1ccccc1N1CCOCC1,-19.2%
2,CCCCn1c(C)csc1=Nc1cccnc1,-2.02%
3,CC1CC1C(=O)OCC(=O)Nc1ccc2[nH]c(=O)[nH]c2c1 (stereo not shown),2.94%
4,O=C1c2ccccc2C(=O)c2c1cccc2N1CCOCC1,-30.4%
5,COc1cc(NS(=O)(=O)c2ccc(NC(=O)C34CC5CC(CC(C5)C3)C4)cc2)ncn1,-4.59%
6,N/C(=N\OC(=O)N1c2ccccc2Sc2ccccc21)c1ccc(Br)cc1,5.79%
7,CC(C)Nc1nc(NNc2nc(Cl)nc(NC(C)(C)C)n2)nc(NC(C)C)n1,10.1%
8,CCOC(=O)N1CCN(CCC(=O)Nc2ccc(OC(F)(F)F)cc2)CC1,-63.3%
9,COc1ccccc1CN1CCCCCC1.O=C(O)C(=O)O,11.5%
10,CC(C)OCCCN(C)C1CCN(S(=O)(=O)c2ccc(-c3ccc(=O)[nH]n3)s2)CC1,-35.8%
11,COc1ccc(C)cc1S(=O)(=O)N(C)CC(=O)N1CCCC1,13.2%
12,COc1ccc(N2CCN(C(=O)Cn3cnc4c(cnn4-c4ccc(C)cc4)c3=O)CC2)cc1,-9.24%
13,Cc1cccc(CCN=c2c([N+](=O)[O-])nn(-c3ccccc3)n2O)c1,-15.5%
14,CC(=O)c1sc(NC(=O)CS(=O)(=O)c2ccccc2)nc1C,-25.3%
15,CCCn1c(=N)c(C(=O)NCC2CCCO2)cc2c(=O)n3cccc(C)c3nc21 (stereo not shown),-76.3%
16,Cc1ccc(S(=O)(=O)N2CCN(C(=O)c3ccccc3Cc3ccccc3)CC2)c(C)c1,4.42%
17,O=c1cc(CSc2nnc(Nc3ccccc3)s2)nc2sccn12,-27.6%
18,CC(C)(Oc1ccc(Cl)cc1)C(=O)NCCCn1ccnc1,-21.2%
19,CCN1CCN(C(c2ccc(C(F)(F)F)cc2)c2ccc3cccnc3c2O)CC1 (stereo not shown),-25.3%
20,Cc1cc(CNC(=O)c2cccc([N+](=O)[O-])c2C)c2ccccc2n1,-53%
21,O=S(=O)(O)c1nc2ccccc2n1Cc1ccccc1,-10.5%
22,CC(C(=O)OCC(=O)c1ccc(F)cc1)N1C(=O)C2C3C=CC(C3)C2C1=O (stereo not shown),-15.4%
23,CCN1CCCC1CN(Cc1cc2ccc(C)cc2[nH]c1=O)C(=S)Nc1ccccc1C(=O)OC (stereo not shown),-85.2%

row,SMILES,"hERG current change (%, negative = inhibition) at 10uM"
1,Cc1ncc(CN2CCCC(C(=O)Nc3ccc(-c4ccco4)cc3)C2)cn1 (stereo not shown),-11.5%
2,CCOc1ccc(OCCOCCN2CCCC2)cc1.O=C(O)C(=O)O,0.376%
3,COC(=O)c1ccccc1NC(=S)N(Cc1ccc2c(c1)OCO2)Cc1cc2cc(OC)ccc2[nH]c1=O,8.29%
4,CC(C)c1ccc(-c2c(C#N)c(N)nc(SCC(=O)N3CCCCCC3)c2C#N)cc1,8.56%
5,COc1ccc(CN(C)C(=O)C(Cc2ccccc2)NC(=O)c2ccccc2)c(OC)c1 (stereo not shown),-13.5%
6,CCN1C(=O)CC(C(=O)Nc2ccc(F)cc2)SC1=Nc1ccc2c(c1)OCO2 (stereo not shown),-13.5%
7,Cc1ccccc1C(=O)NNC(=O)C1CC(=O)N(Cc2ccccc2)C1 (stereo not shown),2.19%
8,CC1(C)CC(=O)c2cc(OCC(=O)NCCCN3CCN(c4ccccc4F)CC3)ccc2O1,-47.4%
9,Cc1cccc(C(=O)N2CCCCCC2)c1,2.61%
10,CSc1ccc(CNC(=O)C2Cc3cc(S(=O)(=O)N4CCCCC4)ccc3N2C(C)=O)cc1 (stereo not shown),-57.1%
11,COc1cc(CCC(=O)Nc2ccc(C)c(S(=O)(=O)N3CCCCCC3)c2)cc(OC)c1OC,-6.5%
12,O=C(O)CCCC(=O)Nc1ccc(N=Nc2ccccc2)cc1,14.5%
13,NC(=O)C1(N2CCCCC2)CCN(C2CC(=O)N(Cc3ccc(N4CCCC4=O)cc3)C2=O)CC1 (stereo not shown),5.32%
14,COc1ccc(-c2ccc(CNCCCN3CCOCC3)o2)cc1Cl.Cl,6.83%
15,Cc1nnsc1S(=O)c1ccc(Br)cc1 (stereo not shown),-1.16%
16,Cc1ccc(/C=C/C2=NN(Cc3ccccc3Cl)C(=O)CC2)cc1,-4.44%
17,CCc1ccc(-c2nc(CN3CCCC(C(=O)NCCc4ccc(OC)c(OC)c4)C3)c(C)o2)cc1 (stereo not shown),-50.5%
18,CC1Cc2ccccc2N1C(=S)NC(=O)c1ccc(Cl)cc1Cl (stereo not shown),4.89%
19,c1ccc(Cn2ccnc2)cc1,19.6%
20,COc1cc(OC)cc(C(=O)NC(=S)Nc2ccc3[nH]c(=O)[nH]c3c2)c1,-27%
21,CCc1ccccc1NC(=S)N1CCC(C(=O)c2ccc(F)cc2)CC1,-63%
22,COc1ccc(NC(=O)CN(C)C(=O)c2cccc3ccccc23)cc1,3.09%
23,Cc1cc(C(=O)Nc2ncn[nH]2)ccc1[N+](=O)[O-],26.3%

row,SMILES,"hERG current change (%, negative = inhibition) at 10uM"
1,CCOc1ccc(S(=O)(=O)N2CCN(C(=S)NCc3ccccc3)CC2)cc1,-18.2%
2,CC(=O)Nc1ccc(S(=O)(=O)NNC(=O)c2cccc(Br)c2)cc1,15.9%
3,CN1CCN(C(=O)c2ccc3c(c2)NC(=O)/C(=C/c2ccccc2)S3)CC1,-16%
4,COc1ccc(N2CCN(C(=O)CCc3nnc4ccc(N5CCOCC5)nn34)CC2)cc1,-5.83%
5,O=S1(=O)N=C(N(Cc2cccs2)c2ccc(O)cc2)c2ccccc21,-39.1%
6,CCc1ccc(NC(=S)NCc2ccccc2)cc1,3.91%
7,O=C(CSc1nc2ccc(N3CCOCC3)cc2c(=O)n1CCc1ccccc1)NCC1CCCO1 (stereo not shown),-47%
8,OC(CSc1ccc(F)cc1)CN1CCN(c2ccccc2)CC1 (stereo not shown),-41.7%
9,O=C(NCc1cn2ccsc2n1)c1c(F)cccc1Cl,7.32%
10,CCOc1ccccc1OCC(=O)Nc1cc(S(=O)(=O)N2CCCCC2)ccc1OC,-16%
11,O=C(Nc1ccnn1C1CCN(CCCC2CCCC2)CC1)c1ccccc1Cl,-86.4%
12,CN1CCCC(CC2c3ccccc3Sc3ccccc32)C1.Cl.O (stereo not shown),-52.9%
13,Cc1ccccc1NS(=O)(=O)c1ccc2c3c(cccc13)C(=O)N2C,-4.02%
14,CCCCCCn1c(=O)c(F)cn(Cc2ccc(OC)c([N+](=O)[O-])c2)c1=O,-40.3%
15,O=C1NC(=O)N(Cc2ccccc2)C1=O,26.4%
16,Cc1cc(Nc2ccc(C)c(C)c2)c2ccccc2n1,-66.9%
17,O=C(CCn1c(=O)oc2ccccc21)Nc1cccc(Cl)c1,-2.8%
18,CCCCC1=CC2=CC(=O)C(C)(OC(=O)CC)C(=O)C2=CN1Cc1ccc(OC)cc1 (stereo not shown),-55.1%
19,CCn1cc(S(=O)(=O)Nc2nc3ccc(OC)cc3s2)cn1,19.7%
20,Cn1cccc1Cc1nnc(SCC(=O)Nc2ccccc2F)n1-c1ccc(F)cc1,-17.4%
21,COc1cccc(CNCCc2ccc3c(c2)OCO3)c1OC.O=C(O)C(=O)O,-15.5%
22,Cc1cc(C(=O)Nc2ccc3c(c2)CCC3)c2ccccc2n1,10.8%
23,C=CCNC(=O)c1ccc(CN2CCC(Cc3ccccc3)CC2)cc1,-66.8%

row,SMILES,"hERG current change (%, negative = inhibition) at 10uM"
1,CCn1ccnc1CN(C)Cc1cn(-c2ccc(C)cc2)nc1-c1ccc(F)cc1,-39.9%
2,Cc1cc(C)c(C)c(S(=O)(=O)N2CCN(c3ncnc4sc(C)c(C)c34)CC2)c1C,8.21%
3,N#CC1=C(N)Nc2ncnn2C1c1ccccc1 (stereo not shown),10.6%
4,COc1cc(NC(=O)C(C)N2CCN(C(=O)C3CC3)CC2)cc(OC)c1 (stereo not shown),-16.1%
5,CCOC(=O)N1CCC(N2Cc3cccc(C(=O)O)c3C2=O)CC1,-23.6%
6,O=C(CSC1=Nc2ccccc2C2=NC(CC(=O)NCc3ccco3)C(=O)N12)NCc1ccco1 (stereo not shown),7.61%
7,Clc1ccc(-c2c[n+]3c(n2-c2ccccc2)SCC3)cc1.[Cl-],-62.7%
8,Cc1nnsc1C(=O)NNc1ccc(C(C)(C)C)cc1,14.1%
9,CC(NC(=O)c1cc2cc(Cl)ccc2oc1=N)c1ccccc1 (stereo not shown),7.55%
10,COc1ccc(CN(C)C(=O)CCN2C(=O)c3ccccc3C2=O)c(OC)c1OC,-2.22%
11,Cc1ccc(C)c(OCC(O)CN2CCC(C)CC2)c1C (stereo not shown),-33.6%
12,O=C(c1sc2ccccc2c1Cl)N1CCN(c2ccccc2F)CC1,-1.51%
13,Cc1c(/C=N/NC(=O)c2ccc(Br)o2)cnn1C,21%
14,O=C(C1CC1)N1N=C(c2ccc(Cl)cc2)CC1(O)C(F)(F)F (stereo not shown),-0.113%
15,O=C(CNCc1cccs1)Nc1cc(S(=O)(=O)N2CCCC2)ccc1Cl,-52%
16,CC(=O)N1CCN(C(=O)c2ccc(OC3CCN(CCc4ccccc4)CC3)cc2)CC1,15.6%
17,NNc1nc2c(Cl)ccc(Cl)c2s1,18.6%
18,Cc1cc(/C=N/NC(N)=O)c(C)n1-c1ccc(F)cc1,-2.06%
19,Cc1ccc(NCc2nnc(SCCN3CCCCC3)n2CC2CCCO2)c(C)c1 (stereo not shown),-58.5%
20,CCCn1c(=O)c(C(=O)c2ccccc2)nc2ccccc21,-27.4%
21,CCOc1cc(/C=C(/C#N)c2nc3ccccc3[nH]2)ccc1OCc1ccc(C(=O)O)o1,3.75%
22,O=C(NCC1CCN(Cc2ccccc2Cl)CC1)Nc1cccc(Cl)c1,-72%
23,Cc1ccc2oc(=O)c3cc(C(=O)NCCCN4CCCC(C)C4)sc3c2c1 (stereo not shown),-34.9%

row,SMILES,"hERG current change (%, negative = inhibition) at 10uM"
1,CC(=O)N1CCN(Cc2nc3cc(NC(=O)c4cccc(Br)c4)ccc3n2C)CC1,-70%
2,O=S(=O)(Nc1nc2cc3c(cc2nc1Cl)OCCO3)c1ccccc1,-15.5%
3,C=CCNC(=O)c1onc(CS(=O)(=O)c2cc(C)cc(C)c2)c1C(=O)NCC=C,-8.18%
4,O=C(O)C1CC(=O)N(c2ccc(F)cc2)C1 (stereo not shown),14.1%
5,O=c1[nH]c(=O)n(CCC2=CCCCC2)c(O)c1C=NCCN1CCNCC1,-11.7%
6,Cc1noc(C)c1COc1cccc(C(=O)OC(C)C(=O)Nc2ccc3c(c2)OCO3)c1 (stereo not shown),-61.2%
7,CC(C)(C)OC(=O)NC(CC(=O)OCc1ccccc1)C(=O)O (stereo not shown),10.1%
8,Cc1ccc(-c2cc(C(=O)NC3CCN(Cc4ccccc4)CC3)c3ccccc3n2)cc1,7.42%
9,Cc1ccc(NC(=O)c2cc([N+](=O)[O-])ccc2N2CCOCC2)cc1S(=O)(=O)N(C)C,-52.8%
10,CN1CCN(C(c2cccnc2)c2ccc3cccnc3c2O)CC1 (stereo not shown),-4.29%
11,CC(=O)NS(=O)(=O)c1ccc(NC(=S)NC(=O)c2ccco2)cc1,2.54%
12,COc1ccc(OC(C)C(=O)N2CCC(C)CC2)cc1 (stereo not shown),-5.47%
13,CCN(CC)C(=O)C(=O)c1ccn(-c2c(C)csc2C(=O)OC)c1,-9.5%
14,COc1ccc(Cn2c(O)c(C=Nc3ccc(O)cc3)c3ccccc3c2=O)cc1,1.27%
15,COc1cc(CNCCc2ccccc2)ccc1OCC(N)=O.Cl,-17.4%
16,O=C(c1cccn2c(=O)c3ccccc3nc12)N1CCN(Cc2ccc3c(c2)OCO3)CC1,-67.7%
17,CCCOc1ccc(N2C(=O)CC(NCC(=O)OCC)C2=O)cc1 (stereo not shown),8.44%
18,OC(COCc1cccs1)CN1CCN(c2ccccc2Cl)CC1 (stereo not shown),-71%
19,COCCN1C(=O)C(=O)/C(=C(/O)c2ccc(S(=O)(=O)N3CCOCC3)cc2)C1c1ccc(O)cc1 (stereo not shown),3.78%
20,O=C(NCC(c1cccnc1)N1CCN(c2ccc(F)cc2)CC1)c1ccco1 (stereo not shown),-47.7%
